Compounds with a hit are over-represented: about 14% of the library has one in this group of screens.
HCMV inh: blocks human cytomegalovirus replication; 410,000 compounds, 4.5% hits; activity change, negative = inhibition, % at 57.5 µM; HFF cells, HCMV-luciferase reporter, 72 h; active compounds read low; in the data active = activity change below about -60%; inconclusive = no clear call, values can overlap the other calls; inactive = above about -39%
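Screen run at 2 compound doses on HFFs infected with reporter HCMV, MOI 1 PFU/cell. Luciferase activity from cell lysates at 72 h post infection gave inhibition relative to buffer-only and Salinomycin wells.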
Lassa entry inh: Lassa virus entry inhibition | Lassa virus pseudotype entry inhibition, cell reporter | Potency, µM (titrated, usually from 37.9 µM), for the others: top-dose activity change, negative = inhibition, most hits filed as inhibitors | AID 540256 | 300,000 compounds, 1.2% hits; calls by dose curve; tested in HEK293 cells; note: potency is the fitted concentration of half-maximal effect; nearly all actives have a fitted effect of over 50% in size
Pf growth 48h: inhibits P. falciparum growth in the first generation, 48 h. P. falciparum luciferase growth in erythrocytes, 48 h. Potency, µM (titrated, usually from 28.7 µM), without a hit: top-dose activity change, negative = inhibition, most hits filed as inhibitors. 310,000 compounds, 5.9% hits. AID 504832; note: potency is the fitted concentration of half-maximal effect
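Parasite viability was followed by luminescence of a genomically integrated firefly luciferase. Cultures held 0.1% parasitemia at 2% hematocrit (final), incubated under 5% CO2 at 37 C.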
MARV entry inh: inhibitors of Marburg virus binding or cell entry; Marburg virus pseudotyped entry inhibition, cell reporter; Potency, µM (highest dose often 37.8 µM), for the others: at the top dose activity change, negative = inhibition, hits mostly inhibitors; 300,000 compounds, 1.8% hits; AID 540276; calls by dose curve; tested in HEK293 cells; note: potency is the fitted concentration of half-maximal effect
Pf growth 96h: P. falciparum growth inhibition at 96 hours | P. falciparum luciferase reporter growth, 96 h | AID 504834 | 320,000 compounds, 6.9% hits | Potency, µM (series often up to 28.7 µM), for inactives: at the top dose activity change, negative = inhibition, usual class: inhibitors; note: potency is the fitted concentration of half-maximal effect
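Infected RBCs, 2% Hct / 0.05% parasitemia final; luciferase-reporter P. falciparum; cpd 96 h, 37 C, 5% CO2; luciferase detection reagent; luminescence.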
HCV inhibitor: inhibitors of hepatitis C virus infection. Huh7.5.1 HCVcc-Cre infection, luciferase reporter, 44 h. Potency, µM (titrated, usually from 41.8 µM), without a hit: top-dose activity change, negative = inhibition, most hits filed as inhibitors. 340,000 compounds, 3.4% hits; note: potency is the fitted concentration of half-maximal effect
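Whole-lifecycle infectious HCVcc-Cre system; cells 1,000/well, compound then virus (~0.5 moi) added 4 h after plating, 44 h culture. Luciferase read 15 sec following 15 min substrate incubation, room temp.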
Starred values were filed as active, the others as inactive; ? = inconclusive; . = not tested or not shown; [ ] = another dose, or the depositor's remark. Unless noted, calls come from the whole dose curve; as a rule, active = well fitted inhibition curve with a large enough effect; inconclusive = small, poorly fitted or top-dose-only effect, or another doubt; inactive = no such curve, though single readings can be large or run the other way. % is set by controls: 0 for no effect and ±100 for the full control effect.

SMILES | HCMV inh | Lassa entry inh | Pf growth 48h | MARV entry inh | Pf growth 96h | HCV inhibitor
C=CCNC(=S)Nc1ccc(Cl)cc1 | 33.8 | -11.6% | 0.0% | 11.9%[46.1 µM] | 29.8% | 0.8%
O=C1c2ccccc2NC(c2ccc(Br)s2)N1O (stereo not drawn) | -75.2* | . | . | . | . | ?
Cn1ncc2c(c(SCc3ccc(Cl)cc3Cl)nn2C)c1=O | -12.1 | -9.3%[46.1 µM] | 7.38µM* | 16.9%[46.1 µM] | ? | ?
O=c1[nH]c(C2CCN(S(=O)(=O)c3ccccc3F)CC2)nc2c1nnn2Cc1ccc(OC(F)(F)F)cc1 | 8.3 | . | ? | . | ? | ?
CC(C)(C)C(c1nc2ccccc2[nH]1)n1c(-c2cc(Cl)cc(Cl)c2)nc2ccccc21 (stereo not drawn) | 16.4 | . | . | . | . | .
CCOC(=O)CSc1nc2cc3c(cc2c(=O)n1CCCCCC(=O)NCc1ccc(OC)cc1)OCO3 | 28.9 | 4.4%[46.1 µM] | . | . | . | .
O=C1c2ccccc2NC(c2ccccc2)N1Cc1ccccc1 (stereo not drawn) | 48.4 | ? | . | 2.5% | . | -19.2%
COc1cc(NC(=O)c2cccc(C)c2)ccc1NC(=O)c1cc2ccccc2o1 | -86.7* | . | 74.7% | . | 44.0% | ?
Cn1cc(C(=O)CCl)c2ccccc21 | -98.2* | ? | ? | 16.4µM* | ? | 7.94µM*
CCC1CCCCN1C(=S)NN=C(C)c1ccccn1 (stereo not drawn) | -98.5* | . | . | . | . | .
CCOC(=O)CSc1nc2c(c(=O)[nH]c(=O)n2C)n1Cc1ccccc1 | 64.8 | . | -29.9% | . | ? | 2.82µM*
CC1=C(C(=O)Nc2cccc(Cl)c2C)C2(CCCCCC2)OC1=O | ? | 1.5%[46.1 µM] | . | . | . | .
COCCCNC(=O)N1[C@H](c2cccs2)[C@@H](C)C(=O)[C@@H](C)[C@@H]1c1cccs1 | -12.5 | 0.5%[46.1 µM] | . | 0.6%[46.1 µM] | . | .
CCOC(=O)/C(=N\Nc1ccc(C(C)=O)cc1)c1csc(Nc2ccccc2)n1 | ? | ? | -11.2% | ? | 0.6% | ?
Cc1cc(C(=O)COc2ccccc2C(N)=O)c(C)n1CC1CCCO1 (stereo not drawn) | -62.0* | -13.4% | 75.6% | ? | 9.8% | 1.78µM*
N#CC(c1c(Cl)cccc1N1CCCCC1)N1CCCCC1 (stereo not drawn) | 12.6 | . | . | . | . | .
CC(=O)c1ccc(N2CCN(CN3C(=O)CC4(CCCC4)C3=O)CC2)c(F)c1 | 30.3 | 10.8% | ? | 6.9%[46.1 µM] | 4.2% | 7.0%
NC1=NC2(CCCCC2)N(c2cccc(Cl)c2)C(N)=N1 | 14.5 | 3.7% | . | ? | ? | 19.4%
COC(=O)c1cc2oc3ccccc3c2n1Cc1ccc(C)cc1 | -30.1 | . | . | -6.8%[46.1 µM] | . | .
COc1ccc(CCNC(=O)c2ccc(N(C)S(=O)(=O)c3ccc(C)cc3)cc2)cc1 | -11.3 | ? | ? | -22.1%[46.1 µM] | 4.2% | 10µM*
Cc1ccc(S(=O)(=O)N2CCOCC2)cc1NC(=O)COC(=O)CNC(=O)c1ccc(Cl)cc1Cl | -67.8* | 9.4% | 24.1% | 23.7% | 8.3% | 3.7%
C=CCNC(=S)/N=c1/scc(C)n1C | -10.6 | ? | 54.0% | ? | 34.8% | 0.0%
CC(C)(C)OC(=O)N1CCC[C@@H]1C(O)(c1ccccc1)c1ccccc1 | . | . | . | -13.0%[14.2 µM] | . | .
Cc1ccc(Cl)cc1N1CCN(C(=O)c2cn(C)c3ccc(S(=O)(=O)N4CCCC4)cc3c2=O)CC1 | 5.9 | -2.8%[46.1 µM] | . | -19.8%[46.1 µM] | . | .
O=C(CN(Cc1cccs1)C(=O)CSc1nnc(COc2ccccc2)o1)NC1CCCCC1 | 2.5 | ? | 13.1µM* | ? | 8.0% | -10.0%
SMILES | HCMV inh | Lassa entry inh | Pf growth 48h | MARV entry inh | Pf growth 96h | HCV inhibitor
CN(CC(=O)Nc1ccc([N+](=O)[O-])cc1Br)Cc1c(F)cccc1Cl | -22.1 | . | ? | . | -17.7% | 14.1µM*
COc1ccc(C2CC(c3ccc4ccccc4c3OC(C)=O)=NN2C(=O)/C=C/c2ccccc2)cc1 (stereo not drawn) | 1.8 | ? | 11.7µM* | 16.8% | ? | -22.0%
O=C(c1ccc(Oc2ccc(C(F)(F)F)cc2[N+](=O)[O-])cc1)N1CCOCC1 | -82.5* | ? | -5.5% | ? | -4.1% | -11.4%
Cc1cccc(NCC(=O)N/N=C/c2ccc(Br)cc2)c1 | 7.1 | ? | 12.4% | -18.0%[46.1 µM] | 5.9% | ?
COc1ccc(CCNC(=O)C2CCN(S(=O)(=O)c3ccc4nc5c(c(C(=O)O)c4c3)CCCC5)CC2)cc1OC | -12.8 | . | 20.9% | . | 9.28µM* | 26.1%
Cc1ccc(NC(=O)Cn2cc(S(=O)(=O)c3ccc(C)cc3)c(=O)c3cc4c(cc32)OCO4)cc1 | -1.6 | -6.8%[46.1 µM] | . | 18.0%[46.1 µM] | . | .
COc1ccc(N2C(=O)CSC23CCCCC3)cc1 | -22.3 | -11.4% | -12.2% | 1.0% | . | 9.3%
S=C(NCc1ccncc1)Nc1ccc(Cl)c(Cl)c1 | ? | -17.9% | ? | ? | ? | ?
COc1ccc(Cn2c(SCc3ccc(C)cc3)nc3cc(OC)c(OC)cc3c2=N)cc1Cl | -99.5* | 10µM* | 1.65µM* | 2.82µM* | 2.33µM* | ?
O=S(=O)(CCc1nc2ccccc2[nH]1)c1ccc(Br)cc1 | ? | 5.1% | ? | -29.6% | 10.4µM* | 11.8%
COC1=C(Nc2ccccc2OC)C(=O)c2ccccc2C1=O | 16.4 | 13.5% | 2.33µM* | 6.2%[46.1 µM] | 2.33µM* | 16.5%
Cc1nn(-c2ccc(N3CCCC3)nn2)c(C)c1CCC(=O)N1CCN(c2ccccc2F)CC1 | -61.5* | -1.1%[46.1 µM] | . | . | . | .
CC(C)c1cc(Br)ccc1OCCCN1C(=O)NC(C)(C)C1=O | -28.4 | ? | . | 3.5% | 12.4% | 12.6µM*
COc1ccc(CCNC(=O)c2cc(Sc3cccc(Cl)c3)nc3ccccc23)cc1OC | -83.6* | ? | . | . | . | .
COc1ccc2nc(NC(=O)c3cccc(OCc4c(C)noc4C)c3)sc2c1 | 8.2 | ? | -59.0% | ? | -95.3% | 0.355µM*
Clc1ccccc1-c1nnc2sc(CCc3ccccc3)nn12 | 30.5 | -13.4%[14.3 µM] | 13.1µM* | 7.3% | . | -17.0%
COc1ccc(C(OCC(O)CN(C)C2CCCCC2)c2ccc(OC)cc2)cc1 (stereo not drawn) | -21.0 | ? | ? | ? | ? | -25.0%
COc1cccc(NC(=O)CSC2=Nc3ccccc3C3=NC(CCC(=O)NCCc4ccccc4)C(=O)N23)c1 (stereo not drawn) | -67.6* | -10.0%[46.1 µM] | . | . | . | .
